# Compounds with a hit are over-represented: about 5.3% of the library has one in this group of screens.
# JMJD2A Tudor: blocks the human JMJD2A Tudor domain | O75164 | AlphaScreen JMJD2A-Tudor / H3K4me3 peptide binding | Potency, µM (top dose mostly 114 µM), for the others: at the top dose activity change, negative = inhibition, most hits filed as inhibitors | 4.4% of 390,000 active; note: potency is the fitted concentration of half-maximal effect; % is set by controls: 0 for no effect and ±100 for the full control effect; nearly all actives have a fitted effect of over 50% in size
# BAZ2B inh: inhibitors of human BAZ2B bromodomain. AlphaScreen BAZ2B-H3K14Ac peptide displacement. Potency, µM (doses to about 114 µM), for inactives: at the top dose activity change, negative = inhibition, most hits filed as inhibitors. 4.4% of 360,000 active. AID 504333; note: potency is the fitted concentration of half-maximal effect; % is set by controls: 0 for no effect and ±100 for the full control effect; nearly all actives have a fitted effect of over 60% in size
#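 BAZ2B 50 nM plus b-H3(5-23)K14Ac 50 nM, PBS pH 7.4/0.01% Tween-20, 30 min RT; compound added (max 110 uM), 30 min RT; streptavidin donor/Ni-chelate acceptor beads 10 ug/mL final, 20 min dark; AlphaScreen read.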
# TDP1 block: blocks human tyrosyl-DNA phosphodiesterase 1 | recombinant TDP1, AlphaScreen DNA substrate cleavage | 0.28% of 350,000 active | Q9NUW8 | Potency, µM (series often up to 130 µM), inactives show at the highest dose activity change, negative = inhibition, hits mostly inhibitors; note: potency is the fitted concentration of half-maximal effect; % is set by controls: 0 for no effect and ±100 for the full control effect; nearly all actives have a fitted effect of over 40% in size
# Target sequence (Q9NUW8 whole entry, looked up): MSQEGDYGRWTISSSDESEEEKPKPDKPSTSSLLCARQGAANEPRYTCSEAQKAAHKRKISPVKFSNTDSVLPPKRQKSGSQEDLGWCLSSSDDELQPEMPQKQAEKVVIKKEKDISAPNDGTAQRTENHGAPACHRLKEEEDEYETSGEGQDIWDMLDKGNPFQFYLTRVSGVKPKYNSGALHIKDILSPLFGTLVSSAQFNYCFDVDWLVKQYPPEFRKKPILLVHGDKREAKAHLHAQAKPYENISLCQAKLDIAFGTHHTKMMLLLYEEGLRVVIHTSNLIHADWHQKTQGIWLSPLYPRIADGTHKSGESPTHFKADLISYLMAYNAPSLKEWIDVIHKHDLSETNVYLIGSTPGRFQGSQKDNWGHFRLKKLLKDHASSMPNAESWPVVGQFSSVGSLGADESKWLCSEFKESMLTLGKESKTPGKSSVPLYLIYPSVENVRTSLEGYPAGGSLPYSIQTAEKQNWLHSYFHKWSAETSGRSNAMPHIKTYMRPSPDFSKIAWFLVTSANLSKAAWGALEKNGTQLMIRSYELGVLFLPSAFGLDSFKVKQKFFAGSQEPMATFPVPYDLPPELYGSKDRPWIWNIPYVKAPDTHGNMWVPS
#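 Recombinant human Tdp1 (E. coli-expressed, 1 nM final) preincubated with compounds 15 min at room temperature, then 5'-biotin/3'-phosphotyrosine-FITC DNA substrate (15 nM final) added for 5 min. AlphaScreen beads (10 ug/ml final) added 10 min; cleavage lowers signal.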
# Six1-Eya2 blk: blocks human Six1 binding to Eya2. AlphaScreen GST-Six1/His-Eya2 binding, biochemical; stronger effect = lower value. 0.56% of 360,000 active. activity change, % (no concentration beside the values). AID 651725; in the data active = activity change below about -65%; inconclusive = mostly about -30% to -63%; note: % is set by controls: 0 for no effect and ±100 for the full control effect
#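 Compounds are tested against tagged Six1 and Eya2 proteins bridged by glutathione donor and nickel acceptor beads; after a one-hour incubation at 37 °C without light, AlphaScreen emission is recorded.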
# CtBP-E1A inh: blocks the CtBP interaction with E1A; AlphaScreen GST-E1A/His-CtBP binding, 1536-well; stronger effect = lower value; activity change, % (no concentration beside the values); 0.49% of 340,000 active; in the data active = activity change below about -65%; inconclusive = mostly about -30% to -63%; note: % is set by controls: 0 for no effect and ±100 for the full control effect
#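 Steps: dispense buffer (Tris pH 8.0, NaCl 300 mM, TCEP 1 mM, BSA, Tween 20); add 5X protein mix (GST-E1A, His-CtBP, 125 nM each); pin 23 nL compound; 2 h at 37 °C, dark; add 5X beads (50 ug/mL); 1 h; read.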
# HP1b binding inh: inhibitors of HP1-beta chromodomain binding to methylated histone tails; P83916; AlphaScreen HP1-beta / biotin-H3K9me3 peptide binding; Potency, µM (highest dose often 114 µM), for the others: at the top dose activity change, negative = inhibition, hits mostly inhibitors; 0.56% of 390,000 active; note: potency is the fitted concentration of half-maximal effect; nearly all actives have a fitted effect of over 70% in size
#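 Compound inhibition of the preformed complex between 50 nM HP1-beta and 50 nM biotinylated H3K9me3 peptide was read by AlphaScreen. Buffer was PBS pH 7.4 with 0.01% Tween-20. Incubations ran 30 min at room temperature, with 10 ug/mL donor/acceptor beads.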
# The depositor's hits bear a star; u = inconclusive; x = no result shown; [ ] = dose if it differs, or a comment. Unless noted, calls come from the whole dose curve; as a rule, active = well fitted inhibition curve with a large enough effect; inconclusive = small, poorly fitted or top-dose-only effect; inactive = no such curve, though single readings can be large or run the other way.
SMILES,JMJD2A Tudor,BAZ2B inh,TDP1 block,Six1-Eya2 blk,CtBP-E1A inh,HP1b binding inh
N#Cc1nc(-c2ccco2)oc1N1CCN(C(c2ccccc2)c2ccccc2)CC1,-35%,u,8%,-28,-2,u
CN(C)c1ccc(N=Nc2ccc(S(=O)(=O)O)cc2)c2ccccc12,35µM*,10µM*,13%,u,x,u
COc1cccc(CNC(=O)CC(c2ccc(C)cc2)N2Cc3ccccc3C2=O)c1 (stereo unspecified),6%,-8%,-3%,x,x,35%
COC(=O)c1cc(NC(=O)c2cccnc2)cc(C(=O)OC)c1,-8%,-15%,3%,-4,x,40%
CN(C)c1ccc(/C=c2\sc3nc(-c4ccccc4)nn3c2=O)cc1,x,2%,2%,x,x,x
COc1ccc(C(=O)C2CCCN(Cc3cccn3-c3ccc(Cl)cn3)C2)c(OC)c1 (stereo unspecified),-29%,56µM*,-5%,-17,-9,-16%
COc1cc2c(cc1OC)n(CC(=O)NC1CCCCCC1)n1c(C)cc(=O)nc21,50µM*,-14%,-13%,1,-1,-14%
COc1ccccc1NC(=O)Cn1c(=O)n(Cc2cccs2)c(=O)c2cccnc21,-2%,2%,-2%,x,x,54%
NC(=O)NC(=O)CSc1nnc(-c2ccc(Cl)cc2)n1CC1CCCO1 (stereo unspecified),-9%,1%,-1%,10,x,36%
Cn1c(=O)n(C)c2cc(CNCc3ccccc3Cl)ccc21,0%,-20%,3%,x,x,50%
COc1ccc(CC(=O)Nc2sc3c(c2C(=O)Nc2ccc(C)cc2)CCCCC3)cc1,56µM*,56µM*,-5%[12.3 µM],x,x,5%
C/C(=N\Nc1nc2ccccc2[nH]1)c1ccccn1,x,20µM*,x,x,x,x
COc1cnc(-c2ccccn2)nc1N(C)C,22µM*,4.5µM*,9%,-89*,-94*,39%
Cc1cccc(NC(=O)CSc2nc(C3CCCC3)nc3c2c(=O)n(C)c(=O)n3C)c1C,-11%,1%,0%,x,x,17%[57 µM]
Cc1ccc(NC(c2ccc(Cl)cc2)c2nnc(-c3cccc(F)c3)o2)cc1C (stereo unspecified),-9%,-30%,2%,x,x,13%
CC(NC(=O)CCCC1=NS(=O)(=O)c2ccccc2N1)c1ccccc1 (stereo unspecified),-11%,2%,2%,x,x,28%
COc1cc(C(=O)Oc2c(CN3CCOCC3)cc(Cl)c3cccnc23)cc(OC)c1OC,56µM*,20µM*,7%,-92*,-92*,17%
Cc1ccc(NC(=O)C2CCCN(S(=O)(=O)c3cn(C(C)C)cn3)C2)c(C)c1 (stereo unspecified),-18%,-1%,1%,x,x,27%
COc1cccc(Cc2n[nH]c(=S)n2Cc2ccco2)c1,14µM*,-32%,x,-20,-1,-7%
COC(=O)CN1C(=O)CSc2ccc(S(=O)(=O)Nc3cccc(Br)c3)cc21,-12%,-7%,x,x,x,29%
COc1ccc(C2Nc3ccccc3C(=O)N2Cc2ccccc2)cc1COc1ccc(C#N)cc1 (stereo unspecified),u,x,0%,x,x,x
C=CCn1c(C(CCCC)CC(C)O)n[nH]c1=S (stereo unspecified),u,4%,0%,6,15,29%
O=C(Oc1ccc(O)cc1)C12CC3CC(CC(C3)C1)C2,56µM*,-20%,1%,2,-7,u
OCCn1c(-c2ccc3c(c2)OCO3)csc1=Nc1ccccc1,40µM*,40µM*,6%,u,-24,u
Cc1cc([N+](=O)[O-])nn1Cc1ccc(C(=O)N/N=C/c2ccc(O)cc2O)cc1,u,5%,5%,-89*,u,13%
SMILES,JMJD2A Tudor,BAZ2B inh,TDP1 block,Six1-Eya2 blk,CtBP-E1A inh,HP1b binding inh
COc1cc(/C=N/NC(=O)CCN2CCN(c3ccccc3)CC2)cc(OC)c1OC,-11%,-6%,3%,-82*,-80*,14%
O=C(CN(C1CCCCC1)S(=O)(=O)c1ccccc1)N1CCCC1,-8%,-4%,0%,-3,4,38%
S=c1[nH]nc(-c2ccc3ccccc3n2)n1-c1ccccc1Cl,u,3%,-5%,-17,-12,-6%[57 µM]
CC(C)(C)OC(=O)NCCCC1=CC2=CC(=O)C(C)(OC(=O)c3cnc4ccccc4n3)C(=O)C2=CO1 (stereo unspecified),x,x,4%,x,x,x
CN(C)c1ccc(CN(Cc2ccco2)C(=O)COc2ccc(F)cc2)cc1,45µM*,28µM*,14%,x,x,u
CCc1ccccc1-n1c(-c2ccncc2)n[nH]c1=S,10µM*,0%,0%,5,0,28%
C=CCCC(=O)Nc1nc(C)c(-c2csc(Nc3cc(OC)ccc3OC)n2)s1,35µM*,50µM*,9%,-5,x,u
COc1ccc(Nc2cc(C(=O)NCCCN3CCN(C)CC3)c3ccccc3n2)cc1OC,-22%,-32%,6%,-6,-8,-9%
O=C(NCc1ccc2c(c1)CCN2C(=O)c1ccncc1)c1ccccc1Cl,-18%,0%,0%,x,x,24%
COc1cccc(OC)c1C(=O)NCCN1CCN(C(=O)c2c(OC)cccc2OC)CC1,3%,1%,7%,2,0,39%
COc1ccc(-c2nc(C#N)c(N3CCCCC3)o2)cc1,u,28µM*,x,-23,-16,56µM*
O=C(O)/C=C/C(=O)Nc1ccccc1-c1ccccc1NC(=O)/C=C/C(=O)O,79µM*,-1%,-3%,-20,-23,33%
CC(c1ccccc1)n1c(-c2ccncc2)n[nH]c1=S (stereo unspecified),18µM*,5%,5%,1,-1,15%
COc1cc(-c2nc3ccccn3c2/N=C/c2cc(OC)c(OC)c(OC)c2)ccc1O,45µM*,x,x,-10,-9,-59%
CCC(=O)NC(c1cc(Cl)c2ccccc2c1O)C(C)C (stereo unspecified),2%,-9%,1%,x,x,67%
CCOC(=O)C1=C(C)N=c2s/c(=C\c3ccncc3)c(=O)n2C1c1ccc2c(c1)OCO2 (stereo unspecified),u,u,13%,-11,1,-11%
CCOC(=O)c1cc2c(C)n(-c3ccc(OCC)cc3)c(C)c2ccc1=O,u,50µM*,10%,-15,2,u
CCNC(=O)N(C)C[C@H]1N[C@@](C)(C(=O)OC)[C@H]2C(=O)N(C)C(=O)[C@@H]12,89µM*,x,1%,4,9,27%
